Sampled rows, rich in hits. Any-hit rate of the full collection: about 2.3%.
USP1 inh: inhibitors of human USP1/UAF1 deubiquitinase; 390,000 compounds, 0.23% hits; Potency, µM (highest dose often 57.1 µM), inactives show at the top dose activity change, negative = inhibition, usual class: inhibitors; O94782; recombinant USP1/UAF1, Ub-Rhodamine cleavage fluorescence; further: potency means the concentration at half of the fitted maximal effect; nearly all actives have a fitted effect of over 60% in size
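Step one: compound is pinned into 1nM USP1/UAF1 in HEPES pH 7.8 buffer with TCEP. Step two: 15 min room-temperature incubation. Step three: Ub-Rho (150nM final) starts cleavage, tracked by fluorescence over six one-minute reads.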
Coupling enz: counter-screen for Giardia aldolase inhibitors: coupling enzyme system; coupling enzyme system counterscreen, AmpLite Red fluorescence; activity change, negative = inhibition, % at 58.2 µM, hits read low; 290,000 compounds, 0.67% hits; AID 2472; in the data active means activity change below about -30%
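Fluorescence at 525 nm excitation and 598 nm emission measured inhibition of the coupled detection system without aldolase. Compounds (at 57.5 uM final) were preincubated 10 min at room temperature with coupling enzyme reagent before a 20 min substrate/AmpLite Red step.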
Tau FP inhib: inhibitors of human tau fibril formation | 280,000 compounds, 0.39% hits | Potency, µM (series often up to 57.7 µM), for inactives: at the highest dose activity, negative = inhibition, actives largely listed as inhibitors | AID 1468 | P10636 | K18 P301L tau heparin fibrillization, Alexa594 FP, 6 h; further: potency means the concentration at half of the fitted maximal effect; nearly all actives have a fitted effect of over 55% in size
Target sequence (P10636 561-689 P618L limits assumed): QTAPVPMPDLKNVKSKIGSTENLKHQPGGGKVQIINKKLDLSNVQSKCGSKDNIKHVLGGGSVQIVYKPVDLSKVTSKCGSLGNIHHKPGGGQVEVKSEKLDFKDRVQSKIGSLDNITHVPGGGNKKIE
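FP of Alexa 594-tau after heparin (20 uM) induction. Substrate: human K18 P301L, 15 uM unlabeled, 0.24 uM labeled. Buffer 100 mM sodium acetate pH 7. 6 hr, 37 C.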
Tau fibril ThT: tau fibrillization inhibition (ThT binding); P10636; recombinant tau K18 P301L, heparin-induced fibrillization, ThT fluorescence; Potency, µM (doses to about 57.4 µM), inactives show top-dose activity, negative = inhibition, actives largely listed as inhibitors; 270,000 compounds, 2.1% hits; AID 1460; further: potency means the concentration at half of the fitted maximal effect; nearly all actives have a fitted effect of over 55% in size
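Recombinant human tau K18 fragment […] carrying P301L, 15 uM unlabeled plus 0.24 uM Alexa 594-labeled, was fibrillized with 20 uM heparin in 100 mM sodium acetate pH 7 for 6 hr at 37 C; 30 uM ThT fluorescence read after 1 hr.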
Tau fluor cs: counter-screen for tau fibril formation inhibitors | tau K18 P301L (four-repeat tau fragment) Alexa594 fluorescence, heparin fibrillization | Potency, µM (series often up to 57.7 µM), without a hit: at the highest dose activity change, negative = decrease | 280,000 compounds, 0.93% hits | AID 1463; further: potency means the concentration at half of the fitted maximal effect; nearly all actives have a fitted effect of over 55% in size
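Human K18 P301L tau (15 uM unlabeled plus 0.24 uM Alexa 594-labeled, final) in 100 mM sodium acetate pH 7 was mixed with compound and 20 uM heparin and incubated 6 hr at 37 C.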
* marks the source's active call; other numbers are inactive results; ? = inconclusive; . = no result shown; [ ] = remark or other dose. Unless noted, the call rests on the fitted dose curve; in most records, active means well fitted curve in the direction sought with a large enough effect; inconclusive means small, poorly fitted or top-dose-only effect, or another doubt; inactive means no such curve, though single readings can be large; an effect the other way counts as inactive or inconclusive. On the % scale 0 is the no-effect control and ±100 the full control effect.

SMILES	USP1 inh	Coupling enz	Tau FP inhib	Tau fibril ThT	Tau fluor cs
O=C(O)c1cc(N(Cc2ccccc2O)Cc2cc(O)ccc2O)ccc1O	.	-1	-6%	18µM*	?
COc1ccc(C(=O)c2oc3ccc(OC)cc3c2N)cc1	-19%	-4	8%	11µM*	14µM*[quencher]
COC(=O)[C@H](CO)NS(=O)(=O)c1ccc(C)cc1	-18%	.	.	.	.
COc1cc(/C=C(\C#N)C(=O)c2ccc(O)c(O)c2)cc(I)c1O	25µM*	.	3%	8.9µM*	?
O=C(NC1CCCCC1)C(c1ccncc1)N(Cc1ccc2c(c1)OCO2)C(=O)c1cnsn1 (stereo not drawn)	-15%	-46*	-14%	5%	-5%
Cc1cc(O)c(C=O)c2c1C(=O)Oc1c(COC(=O)/C=C/C(=O)O)c(O)c(C(=O)O)c(C)c1O2	.	10	3.5µM*	8.9µM*	-33%
COc1ccccc1NC(=O)c1oc2ccccc2c1NC(=O)c1c(F)cccc1F	16%	.	-4%	9%	-26%
Oc1[nH]c2ccccc2c1N=Nc1nc2ccccc2s1	-4%	6	7%	2µM*	?
CCCn1cc(S(=O)(=O)c2cc(C)ccc2C)c(=O)c2cc(F)c(N3CCCCCC3)cc21	?	.	2%	-10%	-6%
O=C(NC(=S)NNC(=O)c1cc2ccccc2cc1O)c1ccco1	-6%	3	12%	13µM*	-29%
Cc1ccc(N2CCn3c2nc2c3c(=O)n(CCCc3ccccc3)c(=O)n2C)cc1	3%	.	-5%	-8%	-8%
Cc1cccc2nc(-c3ccco3)c(Nc3ccc4c(c3)OCCO4)n12	-12%	0	9%	-16%	-22%
COc1ccc(OC)c(Nc2nc(-c3sc(N)nc3C)cs2)c1	-23%	-31*	-9%	11µM*	14µM*[quencher]
O=S(=O)(c1ccc(Cl)nc1)N1CCCc2ccccc21	-22%	-33*	8%	-3%	-2%
COc1ccc(-c2csc(Nc3ccc(C)cn3)n2)cc1OC	-23%	-4	11%	13µM*	?
CC1(C)Cc2c(C#N)c(N)sc(=S)c2CS1	-11%	-44*	-5%	18µM*	?
COc1ccc(/C=C/C(=O)Nc2ccc3nc4c(c(Nc5ccc(OC)c(OC)c5)c3c2)CCCC4)cc1	-16%	.	-4%	25µM*	16µM*[quencher]
O=C(N=Nc1c(O)n(Cc2ccccc2)c2ccccc12)c1ccc(O)cc1	-13%	-2	-10%	14µM*	?
CCOc1ccccc1N(C)C(=O)c1cc(S(=O)(=O)NCCc2ccc(Cl)cc2)ccc1F	-15%	.	13%	-4%	-12%
Cc1ccc(Cl)cc1N1CCN(CCNC(=O)Nc2ccc(Cl)cc2)CC1	-9%	.	13µM*	-1%	?
COc1ccc(C)cc1Nc1nc2c(S(=O)(=O)c3cccc(Cl)c3)nnn2c2ccsc12	9%	.	-1%	7%	-5%
CCOc1ccc(C(=O)Nc2nnc(S(=O)(=O)Nc3ccccc3)s2)cc1	7%	.	-7%	-18%	-5%
CC(=O)Nc1ccc(/C=C2\Sc3ccccc3C2=O)cc1	-14%	4	1%	?	-10%
N#Cc1c(N)sc(=S)c2c1CCCCC2	?	-33*	?	13µM*	?
CSc1nsc2nc(=O)c(/C=C3\C=Nc4ccccc43)c(N)n12	-16%	-1	4%	?	-22%
SMILES	USP1 inh	Coupling enz	Tau FP inhib	Tau fibril ThT	Tau fluor cs
Cn1cc(S(=O)(=O)N2CCCCC2)cc1C(=O)Nc1ccc(OC(F)(F)F)cc1	-17%	.	-7%	3%	-9%
CCCCn1cc(S(=O)(=O)c2ccccc2)c(=O)c2cc(F)c(N3CCC(C)CC3)cc21	-5%	.	-3%	-4%	-2%
CC(/C=C1\SC(=S)N(NS(=O)(=O)c2ccc(C)cc2)C1=O)=C\c1ccccc1	?	-1	?	11µM*	-15%
O=C(O)c1ccc(-c2nc3ccccc3s2)o1	-13%	3	-3%	8%	1%
CN(C)c1ccc(C=c2c3cc(O)ccc3n3c2cc(-c2ccccc2)[n+]3C)cc1	28µM*	.	.	.	.
Nc1ccc(C(=O)N/N=C\c2cc(N=Nc3cccc4ccccc34)ccc2O)cc1	-23%	1	13%	3.2µM*	?
C=C(C)COc1ccc(-c2[nH]ncc2Oc2cccc(OC)c2)c(O)c1	-5%	-10	?	-15%	8.9µM*[quencher]
COC(=O)/C=C(\C)N=Nc1c(O)[nH]c2ccccc12	-3%	-8	-6%	11µM*	-20%
Cc1ccc(NC(=O)CCn2cnc3onc(-c4ccc(F)cc4)c3c2=O)c(Br)c1	-22%	.	?	0%	-29%
O=C(c1ccccc1Cl)N1CCCCC1CCN1CCOCC1 (stereo not drawn)	-25%	.	2%	-2%	1%
O=C1/C(=C\c2ccc(Br)cc2)SC(=S)N1NS(=O)(=O)c1ccccc1	-26%	0	.	.	.
CCC(=O)Nc1c(C#N)c2nc3ccccc3nc2n1-c1ccc(C)cc1	-5%	.	.	.	.
COc1ccc(C2CC(c3ccccc3)Oc3c(C)ccc(C(C)C)c32)cc1 (stereo not drawn)	.	-1	.	.	.
O=C(Nc1ccc(OC(F)F)cc1)Nc1cccc(C(F)(F)F)c1	-21%	-12	25µM*	-5%	?
C/C(=N\Nc1nc2ccccc2[nH]1)c1ccc2c(c1)OCO2	-11%	-4	9%	?	?
Cc1cccc(NC(=O)CN2C(=O)S/C(=C\c3ccc(O)c([N+](=O)[O-])c3)C2=O)c1	-13%	6	1%	6.3µM*	?
O=S(=O)(c1ccc(Br)cc1)c1nc(-c2cccs2)oc1SCc1ccc(F)cc1	-15%	.	-8%	-6%	-28%
COC(=O)/C(C#N)=C/c1ccc(N2CCOCC2)c([N+](=O)[O-])c1	-9%	2	3%	-14%	-2%

Assay outcomes (PubChem BioAssay)
